PriA SSB inh: inhibitors of Klebsiella pneumoniae PriA binding to SSB C-terminal tail, primary screen, biochemical, AlphaScreen; inhibition, % at 33 µM; AlphaScreen SSBct-PriA binding, biotinylated peptide; PriA–SSB C-terminal tail interaction (Klebsiella pneumoniae); AID 1272365, 2023; 0.6% of 430,000 active; in the data active = inhibition mostly above about 37%, no sharp cut-off; inactive = mostly below about 20%;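 also: plate controls were negative control peptide for no effect and reference peptide for full effect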
PrPC TRFRET: inhibitors of human cell surface prion protein PrPC, primary screen, cell-based, TR-FRET; Major prion protein (Homo sapiens), P04156; TR-FRET read-out; inhibition, % at 13.8 µM; 0.43% of 370,000 active; in the data active = inhibition above about 24%; also: 0% = median of the test wells and 100% = reference compound wells
Vc quorum ag: inducers of Vibrio cholerae quorum light production without autoinducers, primary screen, BH1578 luxS cqsA deficient, single point. V. cholerae BH1578 lux reporter, luminescence, 6 h. activation, % at 18.7 µM. 0.16% of 350,000 active. AID 588436, 2011; in the data active = activation mostly above about 9.7%, no sharp cut-off
PrP 5UTR inh: inhibition of PrP 5' UTR reporter expression. cell-based PrP 5' UTR mRNA reporter, plate reader. inhibition, % (test concentration not listed). 0.35% of 340,000 active. AID 488862, 2010; in the data active = inhibition above about 52%; also: 0 = median of the neutral control wells
FadD28 FP inh: inhibitors of FadD28 bisubstrate probe binding, primary screen, biochemical, fluorescence polarization, single point; inhibition, % at 12.5 µM; 0.22% of 360,000 active; AID 588549, 2011; in the data active = inhibition above about 8.5%, passing the limit was not always enough
PrP UTR cherry: prion 5' UTR mRNA inhibition, cherry-pick retest | shares compounds with PrP 5UTR inh | inhibition, % at 2.5 µM | 48% of 1,100 active | AID 504592, 2011 | cell-based prion protein 5' UTR reporter, plate reader; in the data active = inhibition above about 54%
Numbers without * were called inactive. The list is not random: actives were taken first. Their share in the collection is about 1.4%.

For O=C1CN(C(=O)c2ccc(F)c(S(=O)(=O)N3CCOCC3)c2)c2ccccc2N1 the results were PriA SSB inh 7, PrPC TRFRET 1, Vc quorum ag 0, PrP 5UTR inh 59*, FadD28 FP inh 0 and PrP UTR cherry 36.
Screening COC(=O)c1cc(NC(=O)c2nccnc2C(=O)O)cc(C(=O)OC)c1 returned PriA SSB inh -19, PrPC TRFRET 9, Vc quorum ag 0, PrP 5UTR inh 60*, FadD28 FP inh -1 and PrP UTR cherry -29.
CCN(C[C@H]1N[C@@](Cc2ccccc2)(C(=O)OC)[C@H]2C(=O)N(Cc3ccccc3)C(=O)[C@@H]12)S(=O)(=O)c1ccc(C(F)(F)F)cc1 was read as PriA SSB inh -2, PrPC TRFRET -2, Vc quorum ag 1, PrP 5UTR inh 86*, FadD28 FP inh -1 and PrP UTR cherry -13.
For O=C(c1cccc(Cl)c1)N1CC(N2C(=O)C3CC=CCC3C2=O)C1 (stereo unspecified) the results were PriA SSB inh 2.
For COc1c(C=O)c2c(c(OC)c1OC)-c1ccc(OC)c(=O)cc1C(NC(C)=O)CC2 (stereo unspecified) the results were PriA SSB inh -17, PrPC TRFRET 7, Vc quorum ag -1, PrP 5UTR inh 58*, FadD28 FP inh 0 and PrP UTR cherry 86*.
Screening COc1ccc(-c2csc(NC(=O)c3ccoc3C)n2)cc1 returned PriA SSB inh -4, PrPC TRFRET 10, Vc quorum ag -1, PrP 5UTR inh -59 and FadD28 FP inh 0.
`CC[C@@]1(C(=O)OC)N[C@H](CN(C)C(=O)Nc2ccc(F)cc2)[C@@H]2C(=O)N(Cc3ccccc3)C(=O)[C@@H]21` gave PriA SSB inh 2, PrPC TRFRET -3, Vc quorum ag inactive, PrP 5UTR inh 70*, FadD28 FP inh 1 and PrP UTR cherry -8.
For CCOc1ccccc1C(=O)N1CCN(c2ccc(C(F)(F)F)cn2)CC1 the results were PriA SSB inh -8, PrPC TRFRET 3, Vc quorum ag 0, PrP 5UTR inh 62*, FadD28 FP inh -1 and PrP UTR cherry 8.
Screening CC(=O)N1CCN(S(=O)(=O)CCCOc2ccc3c(c2)OCO3)CC1 returned PriA SSB inh 14.
Screening CC(C)NC(=O)C1CCCN(c2ccc(-c3ccc(Cl)cc3)nn2)C1 (stereo unspecified) returned PriA SSB inh 2.
Screening CCOC(=O)c1cnc(Nc2nc3ccccc3o2)nc1C returned PriA SSB inh -14, PrPC TRFRET -9, Vc quorum ag inactive, PrP 5UTR inh 65*, FadD28 FP inh 0 and PrP UTR cherry 70*.
For COc1ccc2c(c1)C(C)=CC(C)(C)N2S(=O)(=O)c1ccc(NC(C)=O)cc1 the results were PriA SSB inh -10, PrPC TRFRET 9, Vc quorum ag -1, PrP 5UTR inh 73*, FadD28 FP inh -4 and PrP UTR cherry 41.
For Cc1cc(C(=O)CN2C(=O)c3ccccc3S2(=O)=O)c(C)n1CC1CCCO1 (stereo unspecified) the results were PriA SSB inh -9, PrPC TRFRET -4, Vc quorum ag 0, PrP 5UTR inh 88*, FadD28 FP inh -4 and PrP UTR cherry 86*.
`c1ccc(-c2nnc(CNC3CCCC3)o2)cc1` gave PriA SSB inh -10.
`Cc1ccc(-c2noc(CCC(=O)Nc3ccc4c(c3)OCO4)n2)cc1` gave PriA SSB inh -10, PrPC TRFRET 11, Vc quorum ag inactive, PrP 5UTR inh 60*, FadD28 FP inh -1 and PrP UTR cherry -15.
For O=C(NCC1(O)CCc2ccccc2C1)c1ccc(Br)o1 (stereo unspecified) the results were PriA SSB inh -11.
COc1cc2c(c(OC)c1OC)-c1ccc(OC)c(=O)cc1C(NC(=O)c1ccccc1)CC2 (stereo unspecified) was read as PriA SSB inh -13, PrPC TRFRET -10, Vc quorum ag inactive, PrP 5UTR inh 56 and FadD28 FP inh -3.
`CO[C@@]1(CNC(=O)c2cc(-c3ccccc3)on2)CCSC1` gave PriA SSB inh -11.
O=C(Nc1ccc(-c2nc3ccccc3s2)cc1)C1=COCCO1 was read as PriA SSB inh -8, PrPC TRFRET -6, Vc quorum ag inactive, PrP 5UTR inh 73*, FadD28 FP inh 1 and PrP UTR cherry 66*.
For Cc1nccn1CCCNCc1c(C(=O)N2CCCCCCC2)nc2ccc(Cl)cn12 the results were PriA SSB inh -1, PrPC TRFRET -9, Vc quorum ag -1, PrP 5UTR inh 84*, FadD28 FP inh -4 and PrP UTR cherry -13.
`Cc1ccc(-c2cc3c(=O)n(Cc4ccccc4)ccn3n2)cc1` gave PriA SSB inh -11.
For Cc1c(Cl)cccc1S(=O)(=O)NCCCn1ccc2cccnc21 the results were PriA SSB inh -4.
For O=C(NCCC1=CCCCC1)C(=O)Nc1cccc(N2CCCS2(=O)=O)c1 the results were PriA SSB inh -7.
Screening CCCC12CN3CC(C)(CN(C1)C3c1cccs1)C2=O (stereo unspecified) returned PriA SSB inh -8, PrPC TRFRET -3, Vc quorum ag -1 and FadD28 FP inh -4.
For O=C(Nc1ccc(N=Nc2ccccc2)cc1)c1cccc([N+](=O)[O-])c1 the results were PriA SSB inh 18.
O=C(NCc1ccco1)C(C(=O)c1ccc(F)cc1)n1ccccc1=O (stereo unspecified) was read as PriA SSB inh -17, PrPC TRFRET 4, Vc quorum ag 0, PrP 5UTR inh -6 and FadD28 FP inh -2.
For O=C(Nc1nc2cc3c(cc2s1)OCO3)C1=COCCO1 the results were PriA SSB inh -2, PrPC TRFRET -4, Vc quorum ag 0, PrP 5UTR inh 70*, FadD28 FP inh -3 and PrP UTR cherry 64*.
Cc1ccc(/C=C2/SC(=S)N(c3ccc(S(=O)(=O)Nc4nccs4)cc3)C2=O)cc1 was read as PriA SSB inh -5, PrPC TRFRET -6, Vc quorum ag -4, PrP 5UTR inh 83*, FadD28 FP inh -2 and PrP UTR cherry -35.
Screening Cc1ccc(CCC(=O)Nc2ncc(Cc3cccc(Cl)c3Cl)s2)o1 returned PriA SSB inh -19, PrPC TRFRET -1, Vc quorum ag 0, PrP 5UTR inh 53*, FadD28 FP inh -6 and PrP UTR cherry 89*.
Screening C/C(=N\NC(=O)C1COc2ccccc2O1)c1ccccn1 (stereo unspecified) returned PrPC TRFRET 1, Vc quorum ag 0, PrP 5UTR inh 32 and FadD28 FP inh -2.

Bioassay records deposited in PubChem by several laboratories.
